Article PMC6212790, “How bacterial xenogeneic silencer rok distinguishes foreign from self DNA in its resident genome”
Whole data set: some 33,000 sequences, median “e-score” near -0.037, cut for the highest 2% near 0.34. Only a selection was taken, and the highest values are over-represented in it overall.

These sequences were tested against T1, GST-Rok (full length) (Bacillus subtilis subsp. subtilis str. …, UniProt O34857 1-191) (assay: protein binding microarray; Rok is a gene silencer of Bacillus subtilis; high values mean tight binding). Settings: protein: recombinant; tags: GST (pTH5325, pDEST15-Magic modified); dsDNA, one strand shown.
T1 sequence: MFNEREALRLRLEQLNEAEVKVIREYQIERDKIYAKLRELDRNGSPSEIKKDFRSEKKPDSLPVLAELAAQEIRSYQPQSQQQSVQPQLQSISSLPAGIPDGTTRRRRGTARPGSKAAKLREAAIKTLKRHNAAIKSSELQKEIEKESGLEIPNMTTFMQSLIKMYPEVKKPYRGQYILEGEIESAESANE
Method in brief: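 Each has a 25-mer constant primer and a 35-mer variable part from a de Bruijn sequence of order 10, covering every non-palindromic 8-mer at least 32 times (palindromic 16). Preference for each 8-mer is given as a rank-based, unitless enrichment score (E-score). Its range runs from 0.5 (most favored) to −0.5 (most disfavored).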

Sequence | binding signal [E-score]
AGACTAGA | 0.173
CCGGTCGA | -0.102
CATACCTA | 0.334
CAATACGA | 0.00373
ATATCCGG | 0.237
CGAAATTC | 0.341
AATAGAAC | 0.0621
CTACAATA | 0.291
GATAGAAC | 0.278
GTATAGAA | 0.329
GATAAATA | 0.313
AGAGTTAC | 0.152
AAATACTA | 0.454
ACCACTAG | 0.0844
AGTTGCGA | 0.0582
GCTATCTA | 0.33
CTGAACTA | 0.203
ATATATCA | 0.398
GAATTCTC | -0.0203
CACCGGTA | 0.056
ATATAGCC | -0.000533
ACGTTAAG | -0.0138
ACTAGACG | -0.0512

Sequence | binding signal [E-score]
CTTACGTA | 0.179
GCTAGATA | 0.342
AATTGACT | 0.16
AGATGTAC | 0.315
GCAGAAAC | -0.0153
CAAGAAAA | -0.0182
CTAGTTCA | 0.152
ATATGGAG | 0.202
ATATACCA | 0.411
CAGGGTTC | -0.172
AACGCCCT | -0.11
GCACTCAA | -0.134
AAGTCTGG | -0.0136
ACCAAGGT | -0.0988
GGTACATA | 0.196
AACTACTT | 0.418
CTGTACCA | -0.0416
ATTACTGC | 0.138
GAAGTAGC | 0.182
CGCTCTGA | -0.0888
CACCTAAC | 0.06
GTTAAGTA | 0.191
AAGTTTGA | -0.0342

Sequence | binding signal [E-score]
GTTATACA | 0.213
ATACTACG | 0.339
ATTACTGG | -0.0684
GATGGAGA | -0.0862
TATATAGA | 0.404
TATAGTAA | 0.389
CTCTATAC | 0.033
CTGTCCAC | -0.116
GGTTGGTA | 0.109
AGGATTTA | 0.0716
CACAAGTA | 0.183
ATCTAGTC | 0.297
ACTATCTA | 0.397
ATTGTACC | 0.239
AAACTACG | 0.377
ATATACTA | 0.409
GCAGTAGA | 0.342
AACGACCG | -0.0771
CATGGTAG | 0.168
CGACGAGA | -0.0756
AGAACTAC | 0.327
CTAATTAA | 0.233
TTATAAAA | 0.236

Sequence | binding signal [E-score]
ATTAATAC | 0.353
CACTAATG | 0.154
TCACAGAA | 0.0426
CCCGTTCA | -0.154
CCTATCCA | -0.0329
ATAGAATG | 0.181
ATAGATTC | 0.374
GAACTAGA | 0.36
AAACTAAA | 0.324
ACTAATCA | 0.154
AAGTAGAG | 0.104
CAATATAA | 0.213
GATAACTA | 0.222
ATTTTGCC | 0.0261
AGTAGTAT | 0.405
ATATTCTA | 0.424
CGTACTAC | 0.339
CTTATGAC | 0.247
AATATATT | 0.41
AGAAACAT | 0.155
GAGAACTA | 0.326
CATCGACA | 0.0503
AGATTACG | 0.17

Sequence | binding signal [E-score]
TCGGTAAA | 0.136
AGGTCCAG | -0.187
TATATTGA | 0.278
CAATATTA | 0.254
ATTTTATG | 0.251
AATACAAA | 0.206
AGGCGTGC | -0.13
ACTACAAT | 0.344
CATTAGCA | -0.0362
ATCGTTTG | -0.0128
AGTATCTA | 0.343
CCGGTCAC | -0.153
CGAAGAAA | 0.195
AGTTACTG | 0.207
AACTAGGC | 0.118
ACTCGGTC | -0.0736
ATACCGAG | 0.116
AATAAACG | 0.0748
ATCTACAG | 0.26
GTACTTTA | 0.377
